These results are taken from PubChem BioAssay (Tox21).

Test [1] is described as follows: qHTS assay for small molecule agonists of the p53 signaling pathway (AID 651631; calls by dose curve; also: nearly all actives have a fitted effect of over 15% in size; also: potency is read from the fitted curve at half-maximal effect). In short, it runs like this:
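HCT-116 cells carrying a stable p53 response element–beta-lactamase reporter were plated, rested 5 h at 37 °C, then exposed to compound in DMSO for 16 h at 37 °C; reporter activity was read as FRET substrate fluorescence after 2 h at room temperature.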

A short description of test [2]: qHTS assay for small molecules that induce genotoxicity in human embryonic kidney cells expressing luciferase-tagged ATAD5 (AID 651632). Also: nearly all actives have a fitted effect of over 15% in size. In outline: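 Test compounds were delivered by pin tool onto HEK293T reporter cells (2,000/well) expressing ATAD5 fused to luciferase. After 16 hr at 37C, 5% CO2, Amplite was added for 30 min at room temperature and luminescence was measured.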

A short description of test [3]: qHTS assay for small molecule agonists of the p53 signaling pathway - cell viability (AID 651633; calls by dose curve; also: nearly all actives have a fitted effect of over 30% in size; also: potency is read from the fitted curve at half-maximal effect). In outline:
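p53RE-bla cells were treated with compound for 16 hours at 37 C. Cytotoxicity was then measured as CellTiter-Glo luminescence after 30 min at room temperature.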

Test [4] can be described thus: qHTS assay for small molecules that induce genotoxicity in human embryonic kidney cells expressing luciferase-tagged ATAD5 - cell viability (AID 651634; calls by dose curve; also: nearly all actives have a fitted effect of over 25% in size). In short, it runs like this: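 Quantitative high-throughput format. HEK293T cells expressing ATAD5 fused to luciferase were plated at 2,000 cells/well and treated 15.5 hr with compound versus DMSO. Viability was determined by fluorescent live-cell protease substrate, 30 min at 37C.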

Test [5] in a line: qHTS assay for small molecule disruptors of the mitochondrial membrane potential - cell viability (AID 720634; calls by dose curve;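 also: human HepG2 liver cancer cells; nearly all actives have a fitted effect of over 20% in size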). In outline: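 Same-well counter-screen: following the MMP dye addition, CellTiter-Glo was added to 1 hr compound-treated HepG2 cells and luminescence read after 30 min at room temperature.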
The nature of test [6]: qHTS assay for small molecule disruptors of the mitochondrial membrane potential (AID 720635). Also: potency is read from the fitted curve at half-maximal effect. In short, it runs like this:
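HepG2 cells exposed to compound 1 hr at 37C, then Mito-MPS dye 30 min. Ratio read of aggregate (540/590 nm) versus monomer (490/535 nm) fluorescence.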

Test [7] in a line: qHTS assay to test for compound auto fluorescence at 590 nm (red) in HepG2 cells (AID 720674). In short, it runs like this:
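HepG2 cells, 2,000 per well in MEM with 10% FBS, attached overnight at 37 C, then got 23 nL compound or DMSO. After 1 hr at 37 C, 5% CO2, red fluorescence was read at 540/590 nm against Rose Bengal sodium as reference.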

Test [8] in a line: qHTS assay to test for compound auto fluorescence at 460 nm (blue) in HEK293 cells (AID 720678). In short, it runs like this:
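After cell attachment (4-5 hr, 37C), compounds were pinned onto HEK293 monolayers in 10% dialyzed FBS medium. The blue channel (405/460 nm) was read following overnight culture. Equivalency was calculated against triamterene.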

Test [9] in a line: qHTS assay to test for compound auto fluorescence at 590 nm (red) in HEK293 cells (AID 720679). In short, it runs like this: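 Plates of HEK293 cells (10% dialyzed FBS) are treated with 23 nL compound or DMSO vehicle after a 4-5 hr attachment period, incubated overnight at 37C, and read for red fluorescence at 540/590nm.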
Test [10] in a line: qHTS assay to test for compound auto fluorescence at 535 nm (green) in HEK293 cells (AID 720680).
Test [11] in a line: qHTS assay to test for compound auto fluorescence at 460 nm (blue) in HEK293 cell free culture (AID 720681). In short, it runs like this:
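Compounds were added to cell-free DMEM with 10% FBS and fluorescence read directly. The blue channel used 405 nm excitation and 460 nm emission, with triamterene as the reference fluorophore.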

Test [12] can be described thus: qHTS assay to test for compound auto fluorescence at 535 nm (green) in HEK293 cell free culture (AID 720682). In outline:
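Read-out: 485/535 nm fluorescence intensity, calibrated against fluorescein. Medium only (DMEM + 10% FBS, no cells); test compound or DMSO vehicle added by pintool before plate reading.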

The nature of test [13]: qHTS assay to test for compound auto fluorescence at 590 nm (red) in HEK293 cell free culture (AID 720683). In short, it runs like this:
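Cell-free wells of DMEM with 10% FBS received compound, and intrinsic fluorescence was read at excitation/emission 540/590 nm. Values expressed as equivalence to Rose Bengal sodium.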

A short description of test [14]: qHTS assay to test for compound auto fluorescence at 590 nm (red) in HepG2 cell free culture (AID 720684). In short, it runs like this:
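Rose Bengal sodium served as the reference for red signal. Test compounds were dispensed into serum-containing MEM (10% FBS) without cells, and plates were read at 540/590 nm.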

A short description of test [15]: qHTS assay to test for compound auto fluorescence at 460 nm (blue) in HepG2 cell free culture (AID 720685). In short, it runs like this:
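Cell-free plates of MEM plus 10% FBS received 23 nL compound or DMSO vehicle; blue-channel (405/460 nm) intensity scored against triamterene as reference fluorophore.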

Test [16] in a line: qHTS assay to test for compound auto fluorescence at 535 nm (green) in HepG2 cell free culture (AID 720686).
A short description of test [17]: qHTS assay to test for compound auto fluorescence at 460 nm (blue) in HepG2 cells (AID 720687). In short, it runs like this: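 HepG2 cells in MEM with 10% FBS, attached overnight at 37 C, were exposed to compound or DMSO for 1 hr at 37 C, 5% CO2. Blue fluorescence was read at 405/460 nm, with triamterene as reference fluorophore.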
The target of test [18] is Glucocorticoid receptor (Homo sapiens) (UniProt P04150). In words: qHTS assay to identify small molecule agonists of the glucocorticoid receptor (GR) signaling pathway (AID 720691; active = well fitted activation curve with a large enough effect in the signal ratio in the repeat runs, not every such curve was filed as active; the % refers to the signal ratio). To be noted: GR-bla HeLa, beta-lactamase reporter ratio, 18 h; activation: at 62.4 µM (top of the series). In outline:
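A HeLa cervical cancer line expressing GR and a glucocorticoid response element-driven beta-lactamase gene is treated with compounds for 18 h; LiveBLAzer B/G FRET substrate is then applied and fluorescence read.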

Test [19] shares this target. Description: qHTS assay to identify small molecule antagonists of the glucocorticoid receptor (GR) signaling pathway (AID 720692; active = well fitted inhibition curve with a large enough effect in the signal ratio in the repeat runs, not every such curve was filed as active; the % refers to the signal ratio; also: potency is read from the fitted curve at half-maximal effect). In short, it runs like this: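 GRE-bla HeLa line, dex-stimulated (5 nM final). Compound exposure 18 h, 37 C. Beta-lactamase FRET read after 2 h RT substrate.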
The nature of test [20]: qHTS assay to test for compound auto fluorescence at 535 nm (green) in HepG2 cells (AID 720675).

Inconclusive results are not listed. Calls of active or inactive are those of the source. Unless noted, calls follow the shape of the dose curve; as a rule, active = well fitted curve in the direction sought with a large enough effect in the repeat runs; inconclusive = weak or mixed curves; inactive = no such curve, though single readings can be large; an effect the other way counts as inactive or inconclusive.

Chain of Glucocorticoid receptor (Homo sapiens) (P04150 whole entry, looked up): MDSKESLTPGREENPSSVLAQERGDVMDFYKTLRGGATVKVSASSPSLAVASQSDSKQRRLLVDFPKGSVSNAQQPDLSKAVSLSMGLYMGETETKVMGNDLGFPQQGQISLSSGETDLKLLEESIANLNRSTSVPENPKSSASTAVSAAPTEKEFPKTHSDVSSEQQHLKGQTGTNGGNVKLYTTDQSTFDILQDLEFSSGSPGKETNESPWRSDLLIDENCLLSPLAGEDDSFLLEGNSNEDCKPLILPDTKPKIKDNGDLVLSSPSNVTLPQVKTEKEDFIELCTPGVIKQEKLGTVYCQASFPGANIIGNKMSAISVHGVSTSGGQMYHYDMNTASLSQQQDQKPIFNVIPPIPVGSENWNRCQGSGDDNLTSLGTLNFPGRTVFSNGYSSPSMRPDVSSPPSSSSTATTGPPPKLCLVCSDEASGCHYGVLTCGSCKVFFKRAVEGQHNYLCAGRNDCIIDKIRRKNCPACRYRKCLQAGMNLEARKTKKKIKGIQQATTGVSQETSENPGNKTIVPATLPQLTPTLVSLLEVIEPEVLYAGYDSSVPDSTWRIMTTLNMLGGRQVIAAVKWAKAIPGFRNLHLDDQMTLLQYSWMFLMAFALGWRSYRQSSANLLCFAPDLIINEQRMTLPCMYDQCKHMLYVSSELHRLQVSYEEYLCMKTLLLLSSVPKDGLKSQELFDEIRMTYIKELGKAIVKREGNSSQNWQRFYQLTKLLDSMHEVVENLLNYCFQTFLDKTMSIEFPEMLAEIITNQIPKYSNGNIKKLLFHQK

As for `NC(=O)c1cc[n+](CC2=C(C(=O)O)N3C(=O)[C@@H](NC(=O)C(c4ccccc4)S(=O)(=O)[O-])[C@H]3SC2)cc1` (some centres undefined), the Potency result in [1], in [2], in test [3], in test [4], in test [5] and in test [6] was “inactive” in each case. Besides, the Potency result in test [8], in test [11], in [15], in test [16] and in test [17] was “inactive” each time. Besides, the call in test [7], in test [9], in test [10], in test [12], in [13] and in [14] was inactive.
On to `CC1(C)C[C@@H]1C(=O)N/C(=C\CCCCSC[C@H](N)C(=O)O)C(=O)O`, for which the Potency result in test [1], in [3], in [4], in test [5], in [6] and in [8] was “inactive” throughout. The Potency entry in test [11], in test [15], in [16] and in [17] was “inactive” each time. Moreover, the compound was classed as inactive in [7], in test [9], in [10], in test [12] and in test [13].
Consider `CC(C)=CCC/C(C)=C/CC/C(C)=C/CC/C=C(\C)CC/C=C(\C)CCC=C(C)C`, for which the Potency entry in test [1], in test [2], in test [3], in [4], in [5] and in test [6] was “inactive” in each case. Moreover, the Potency result in [8], in [11], in test [15], in [16], in test [17] and in test [18] was “inactive” each time. For the same compound, the Potency result in [19] was “inactive”. For the same compound, the result in [7], in [9], in test [10], in test [13] and in [14] was inactive.
In the case of `Cc1cc(=O)c(C(=O)N[C@@H](C(=O)N[C@@H]2C(=O)N3C(C(=O)O)=C(CSc4nnnn4C)CS[C@H]23)c2ccc(O)cc2)c[nH]1`, the Potency entry in [1], in [2], in test [3], in [4], in [5] and in test [20] was “inactive” in each case. The Potency entry in test [8], in test [11], in [15], in test [16], in test [17] and in test [18] was “inactive” each time. The Potency result in test [19] is “inactive”. In addition, the result in test [7], in [9], in test [10], in test [12], in test [13] and in [14] was inactive.
Regarding `CCN(CC)CCNC(=O)c1ccc(NS(C)(=O)=O)cc1`, the Potency entry in test [1], in test [2], in test [3], in test [4], in [5] and in test [6] was “inactive” in each case. The Potency entry in [8], in [11], in test [15], in [17], in test [18] and in test [19] was “inactive” throughout. Moreover, the outcome in [7], in [9], in [10], in [12], in test [13] and in [14] was inactive.
For the compound `O=C1OC(O)C(C(Cl)Cl)=C1Cl` (centres undefined), the Potency is 14.1 µM (active) in [1], 15.8 µM (active) in test [3], 63 µM (active) in test [6] and 25.3 µM (active) in test [19]. Besides, the compound was called inactive in test [7], in test [9], in [10], in [12], in test [13] and in test [14]. Further, the Potency entry in test [20], in test [8], in test [11], in test [15] and in test [17] was “inactive” throughout.
In the case of `Oc1ccc(Cl)c2c1CCC2`, the Potency result in test [1], in [2], in test [3], in test [4], in [5] and in test [8] was “inactive” in each case. Moreover, the Potency result in test [11], in test [15], in [17] and in test [18] was “inactive” throughout. The Potency in test [6] is 24.8 µM (active). In addition, the result in [7], in test [9], in [10], in test [12], in test [13] and in [14] was inactive.
